A selection: hits, their analogues and other compounds. The true share with any hit is near 7.5%.
NPC1 prom act: NPC1 promoter activation. Potency, µM (titrated, usually from 9.22 µM), for the others: at the highest dose activation, actives largely listed as activators. Huh7 NPC1 promoter luciferase reporter, 24 h. 320,000 compounds, 2.4% hits; also: % of control where 0% means no effect; nearly all actives have a fitted effect of over 60% in size
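Compounds in DMSO were transferred onto Huh7 NPC1-luciferase reporter cells pre-incubated 2 h; after 24 h at 37 °C, Amplite reagent was dispensed and luminescence recorded 10 min later.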
SMN2 splice up: enhancers of SMN2 splice variant expression; HEK293 SMN2-luciferase splicing reporter, luminescence, 30-36 h; Potency, µM (doses to about 46.1 µM), inactives show at the top dose activity change, positive = activation, usual class: activators; 210,000 compounds, 2.8% hits; AID 1458; also: % of control where 0% means no effect; nearly all actives have a fitted effect of over 55% in size
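HEK293 cells carry an SMN2 minigene-luciferase reporter in which exon 7 inclusion puts luciferase in frame. Cells were seeded at 2000 cells/well, attached for 10-12 hours, then exposed to compounds for 30-36 hours at 37C before ONE-Glo luminescence.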
KinaseGlo FLuc: counter-screen: inhibitors of Kinase-Glo firefly luciferase | Q27757 | Kinase-Glo luciferase, ATP luminescence, 8 min | Potency, µM (titrated, usually from 38.3 µM), for the others: at the highest dose activity change, negative = inhibition, actives largely listed as inhibitors | 200,000 compounds, 0.28% hits; also: % is scaled to controls: 0 for no effect and ±100 for the full control effect; nearly all actives have a fitted effect of over 60% in size
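Compounds were added to a substrate mix at pH 7.2 (50 mM imidazole, 10 uM ATP, within the enzyme's linear range), followed by Kinase-Glo detection reagent; luminescence was measured after 8 minutes at ambient temperature.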
FLuc counter: counter-screen for miR-21 project: firefly luciferase inhibitors or activators | P08659 | purified FLuc, Km substrates, luminescence inhibition | Potency, µM (doses to about 57.5 µM), for the others: at the top dose activity change, negative = inhibition, hits mostly inhibitors | 360,000 compounds, 6.9% hits | AID 588342;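 also: plate controls were vehicle for no effect and reference inhibitor for full effect; nearly all actives have a fitted effect of over 55% in size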
Target sequence (P08659 whole entry, looked up): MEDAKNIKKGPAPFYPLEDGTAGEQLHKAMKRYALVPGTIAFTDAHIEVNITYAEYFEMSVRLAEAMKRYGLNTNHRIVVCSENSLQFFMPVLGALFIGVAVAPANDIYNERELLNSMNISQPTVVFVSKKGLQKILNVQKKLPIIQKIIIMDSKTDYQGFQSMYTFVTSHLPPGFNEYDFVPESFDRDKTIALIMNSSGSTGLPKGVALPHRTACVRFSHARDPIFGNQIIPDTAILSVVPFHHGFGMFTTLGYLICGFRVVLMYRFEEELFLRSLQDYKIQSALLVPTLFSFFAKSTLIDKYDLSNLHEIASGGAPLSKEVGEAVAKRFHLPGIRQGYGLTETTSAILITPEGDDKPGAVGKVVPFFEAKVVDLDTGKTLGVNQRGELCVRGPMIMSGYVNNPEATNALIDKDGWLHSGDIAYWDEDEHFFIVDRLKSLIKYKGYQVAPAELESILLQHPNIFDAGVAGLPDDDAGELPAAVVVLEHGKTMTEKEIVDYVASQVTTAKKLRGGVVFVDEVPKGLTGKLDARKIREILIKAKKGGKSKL
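Biochemical qHTS of compounds, final roughly 60 µM downward over six points, against 10 nM purified firefly luciferase using Km concentrations of substrates (10 uM D-luciferin, 10 uM ATP) in Tris acetate pH 7.5 buffer; luminescence output.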
Rab9 prom act: Rab9 promoter activation | Huh7 Rab9 promoter-luciferase reporter, luminescence, 24 h | Potency, µM (series often up to 9.22 µM), without a hit: at the highest dose activation, negative = inhibition, most hits filed as activators | 320,000 compounds, 2.8% hits | AID 485297; also: % of control where 0% means no effect; nearly all actives have a fitted effect of over 60% in size
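Huh7 cells stably carrying Rab9 promoter–luciferase reporter, plated 1500 cells/well, compound added after 2 h and incubated 24 h at 37 °C; luciferase luminescence then read after 10 min with detection reagent.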
ELG1 genotox: induces genotoxicity in HEK293T cells with luciferase-tagged ELG1; HEK293T ELG1-luciferase reporter, luminescence, 16 h; Potency, µM (titrated, usually from 46 µM), for inactives: top-dose activity change, positive = activation, usual class: activators; 330,000 compounds, 1.3% hits; AID 504466; also: % of control where 0% means no effect; nearly all actives have a fitted effect of over 60% in size
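Cells (2,000/well) expressing the ELG1-luciferase fusion are dosed by pin tool and kept 16 hr at 37 °C, 5% CO2. Signal comes from ONE-Glo luciferase reagent after 30 min at room temperature.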
* = called active by the depositor; ? = inconclusive; / = no result shown; [ ] = dose if it differs, or a comment. Calls follow the shape of the dose curve; as a rule, active = well fitted curve in the direction sought with a large enough effect; inconclusive = small, poorly fitted or top-dose-only effect, or another doubt; inactive = no such curve, though single readings can be large; an effect the other way counts as inactive or inconclusive. Potency is read from the fitted curve at half-maximal effect.

SMILES	NPC1 prom act	SMN2 splice up	KinaseGlo FLuc	FLuc counter	Rab9 prom act	ELG1 genotox
Cc1ccc(C(=O)N/N=C/c2cccc(OC(=O)/C=C/c3ccco3)c2)cn1	1.7%	/	-2.4%	12µM*	-0.9%	9.1%
Oc1ccc(/C=N/Nc2ncc(Br)cn2)c(O)c1	?	-22.6%	0.6%	10.7µM*	?	14.6µM*
Cc1nc2ccccn2c1C(=O)NCc1ccc2c(c1)OCO2	-6.5%	-37.9%	-1.5%	4.9%	0.8%	0.8%
Cc1ccc2c(c1)-c1c(c(C(=O)N3CCN(c4cc(Cl)ccc4C)CC3)nn1C)CS2	/	/	/	2.5%	/	/
Cc1cccc(NC(=O)c2cccc(N3C(=O)CCC3=O)c2)c1	3.0%	/	/	0.7%	0.2%	-1.4%
O=C(N/N=C/C=C/c1ccccc1[N+](=O)[O-])c1cccs1	7.1%	9.4%	-0.9%	?	19.0%	3.4%
COc1ccccc1C(=O)Nc1nnc(S(=O)(=O)N2CCCCC2)s1	-0.3%	/	/	-9.8%	2.5%	3.5%
CC1CCc2nc(NC(=O)c3ccc(N4C(=O)CCC4=O)cc3)sc2C1 (stereo not drawn)	3.8%	/	/	9.53µM*	13.7%	-9.6%
Cc1csc2ncc(C(=O)Nc3ccccc3F)c(=O)n12	?	12.6µM*	-3.5%	?	?	11.6µM*
CCC(=O)Nc1cccc(NC(=O)c2cc3ccccc3o2)c1	2µM*	?	-13.9%	2.39µM*	0.708µM*	?
CC(=O)Nc1ccc(N=Nc2ccc(O)cc2)cc1	?	-0.9%[1.84 µM]	-4.4%	10.7µM*	3.55µM*	?
Cc1cc(C(=O)NC(C)C2CCCO2)c(C)o1 (stereo not drawn)	-7.9%	/	/	-0.4%	2.7%	5.0%
O=C(COC(=O)[C@@H]1CC(O)CN1S(=O)(=O)c1ccc(Cl)cc1)NC(=O)NCc1ccccc1 (stereo partly drawn)	-1.3%	/	/	-0.6%	-0.4%	-0.1%
O=C(Oc1ccc(-c2csnn2)cc1)c1cccs1	-1.8%	/	/	2.39µM*	7.4%	-4.6%
Cc1ccc2c(C)c(C(=O)N3CCN(Cc4ccc5c(c4)OCO5)CC3)oc2c1C	?	/	/	23.9µM*	?	17.3%
CN(C)/C=C(\C#N)C(=O)N/N=C/c1ccccc1	22.3%	?	-1.9%	?	2.24µM*	13.8%
Cc1ccc(SCCC(=O)N(C)CC(=O)Nc2c(C)cccc2C)cc1	0.2%	/	/	-2.0%	-2.5%	0.0%
Cc1ccc2oc(=O)c(/C=C(\O)C(C)(C)C)nc2c1	-2.1%	10.7%	0.6%	-10.1%	13.3%	0.0%
Cc1ccc(/C=N/NC(=O)c2cccnc2)s1	12.9%	/	/	?	12.2%	11.5%
COc1cc(C2NC(=O)NC(C)=C2C(=O)OC2CCCC(C)C2)cc(Br)c1O (stereo not drawn)	-2.3%	/	/	0.2%	-2.2%	2.9%
COCC(=O)OCC(=O)c1cc(C)n(-c2ccc(Br)cc2)c1C	-1.4%	-4.3%	-4.0%	12µM*	3.6%	-3.3%
Cc1ccc(-c2nc3ccccn3c2C=O)cc1	?	/	-29.5%	21.3µM*	3.55µM*	?
Cc1cc(NC(=O)CSc2cn(CCNC(=O)c3ccccc3)c3ccccc23)no1	-0.8%	-21.7%	15.3%	19µM*	-6.3%	-10.0%
CC1=NN(c2ccccc2)C(=O)/C1=C\c1cc(C)n(-c2ccccc2)c1C	27.5%	-23.9%	-1.6%	0.536µM*	22.6%	?
O=C(COC(=O)c1cccc([N+](=O)[O-])c1)NCc1cccs1	0.3%	-1.5%	1.4%	3.7%	4.1%	2.7%
CC(Cc1cnccn1)NC(=O)c1cc(COc2ccc(F)cc2F)on1 (stereo not drawn)	-0.5%	/	/	-10.7%	-8.0%	0.1%
Cc1cc(C(=O)COC(=O)c2cccc(O)c2)c(C)n1C1CC1	?	/	/	0.269µM*	?	?
COc1ccc2c(c1)c(=O)oc1c(C)c(OCc3cc(C(=O)O)oc3C)ccc12	-0.8%	0.9%	-1.7%	10.7µM*	11.6%	?

High-throughput results (PubChem BioAssay)
